Only a selection was taken, and hits are over-represented in it overall.
C diff growth = C. difficile growth inhibition | AID 1259249 | Clostridium difficile clinical isolate growth, OD600, 24 h; hits give low values | growth activity, negative = inhibition, % at 16 µg/mL (by protocol) | 0.25% of 86,000 active;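 active means mean growth activity at or below -80% and every replicate also at or below -80%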;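 further: 0% = DMSO wells and -100% = levofloxacin 16 µg/mL wells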
The depositor's hits bear a star; ! = a repeat was not active.

SMILES | C diff growth
NC(=O)[C@@H]1[C@H]2C(=O)O[C@H](c3ccccc3)[C@H](c3ccccc3)N2[C@H](c2ccccc2OCCO)[C@@]12C(=O)Nc1ccccc12 | -29.2
Fc1cccc(CN2C[C@@H]3N[C@H](C2)[C@@H]3c2ccc(-c3cccc(F)c3)cc2)c1 | -94.2*
O=C(C[C@@H]1CC[C@H]2[C@@H](COC[C@H](O)CN2C(=O)Nc2ccc(Cl)c(Cl)c2)O1)NC1CCC1 | 89.3
COc1cccc(C(=O)N2C[C@H]3[C@@H](c4ccccc42)[C@@H](CO)N3Cc2ccccc2Cl)c1 | -2.1
C/C=C/c1ccc(C2[C@@H]3CN(S(=O)(=O)c4ccccc4)C[C@H]2N3)cc1 (stereo partly specified) | 1.4
COc1ccc(C[C@@H]2CCc3cnnn3COC[C@H](C(C)C)NC2=O)cc1 | -2.8
CO[C@H]1CN(C)C(=O)c2cc(NC(=O)Nc3ccccc3)ccc2OC[C@@H](C)NC[C@H]1C | -1.4
N#Cc1cccc(-c2ccc(C3[C@@H]4CN(C(=O)C5CCCC5)C[C@H]3N4)cc2)c1 (stereo partly specified) | 12.9
COc1ccc2c3c(n(C)c2c1)[C@@H](CO)N(C(=O)C1CCC1)CC31CN(Cc2cccc(F)c2)C1 | -11.1
O=C(NCC[C@H]1CC[C@@H](NC(=O)C2CC2)[C@H](CO)O1)Nc1ccc(Cl)cc1 | -0.2
COc1cc(CN2C[C@@H]3N[C@H](C2)C3c2ccc(-c3cccc(OC)c3)cc2)cc(OC)c1 (stereo partly specified) | 46.5
C[C@@H]1CN([C@@H](C)CO)C(=O)Cc2cc(NC(=O)Nc3ccccc3)ccc2O[C@H]1CN(C)C(=O)Nc1ccc(C(F)(F)F)cc1 | -7.9
CCC(=O)N1CC2(C1)[C@@H](c1ccccc1)[C@@H](CO)N2CCC(F)(F)F | 2.3
O=C(Nc1cccc(F)c1)N1C[C@@H]2N[C@H](C1)C2c1ccc(-c2cccnc2)cc1 (stereo partly specified) | 10.5
O=C(Nc1cc(F)ccc1F)N1CCCCN2[C@H](C1)[C@H](c1ccc(C3=CCCCC3)cc1)[C@@H]2CO | 11.1
O=C(C1CCC1)N1C[C@@H]2N[C@H](C1)C2c1ccc(-c2cccc(F)c2)cc1 (stereo partly specified) | 34.6
C[C@@H]1CCCCO[C@@H](CN(C)C(=O)CCCN(C)C)[C@@H](C)CN([C@H](C)CO)C(=O)c2cc(NC(=O)c3ccccc3)ccc2O1 | -3.6
COc1ccc(C#Cc2ccc([C@@H]3[C@@H](CO)N4CCCCN(Cc5ccccc5F)C[C@H]34)cc2)cc1 | -96.9*
CC(C)NC(=O)N(C)C[C@H]1Oc2c(NC(=O)C3CCCCC3)cccc2C(=O)N([C@@H](C)CO)C[C@@H]1C | 0.4
COc1ccc(-c2ccc(C3[C@@H]4CN(Cc5cc(OC)cc(OC)c5)C[C@H]3N4)cc2)cc1 (stereo partly specified) | -100.5*!
C[C@@H]1CN([C@@H](C)CO)C(=O)c2cc(NC(=O)Cc3ccccc3)ccc2O[C@@H](C)CCCCO[C@@H]1CN(C)S(=O)(=O)c1ccc(Cl)cc1 | -0.8
COc1cc(CN2C[C@@H]3N[C@H](C2)C3c2ccc(-c3ccncc3)cc2)cc(OC)c1 (stereo partly specified) | 5.5
CO[C@H]1CN(C)C(=O)c2ccc(NC(C)=O)cc2OC[C@H](C)N(CC2CCCCC2)C[C@@H]1C | 3.6
C[C@H](CO)N1C[C@H](C)[C@@H](CN(C)Cc2cccnc2)Oc2ncc(C#CC3CCCCC3)cc2C1=O | -1.2
COc1ccc(NC(=O)Nc2ccc3c(c2)CC(=O)N([C@H](C)CO)C[C@@H](C)[C@@H](CN(C)S(=O)(=O)c2cccs2)O3)cc1 | -3.3
SMILES | C diff growth
COC(=O)C[C@@H]1C[C@@H]2c3cc(NC(=O)Nc4ccc(OC)cc4)ccc3O[C@@H]2[C@@H](CO)O1 | 2.9
C[C@@H]1CN([C@@H](C)CO)C(=O)c2cc(NC(=O)Nc3ccc(C(F)(F)F)cc3)ccc2O[C@@H](C)CCCCO[C@H]1CN(C)CC1CCCCC1 | -106.6*
O=C(C[C@@H]1CC[C@@H]2[C@H](COC[C@@H](O)CN2C(=O)Nc2ccc(Cl)c(Cl)c2)O1)NCc1ccc(F)cc1 | -16.4
O=C(NCCN1CCCC1)[C@H]1[C@H](CO)[C@H]2Cn3c(cccc3=O)[C@@H]1N2C(=O)NC1CCCC1 | 4.6
O=C(Nc1cc(F)ccc1F)N1[C@@H]2CNC[C@H]1C2c1ccc(/C=C/c2ccccc2)cc1 (stereo partly specified) | 28.8
C[C@@H]1CN([C@H](C)CO)C(=O)c2cc(NC(=O)Nc3ccc(C(F)(F)F)cc3)ccc2O[C@@H](C)CCCCO[C@@H]1CN(C)CC1CCCCC1 | -62.7
O=C(NCC[C@H]1CC[C@@H](NC(=O)C2CC2)[C@@H](CO)O1)Nc1ccc(C(F)(F)F)cc1 | -99.7*
COc1ccc(NC(=O)N2[C@@H]3CNC[C@H]2C3c2ccc(-c3ccccc3)cc2)cc1 (stereo partly specified) | 30.8
C[C@@H]1CCCCO[C@H](CN(C)CC2CC2)[C@H](C)CN([C@H](C)CO)C(=O)c2cc(NC(=O)Nc3ccc(C(F)(F)F)cc3)ccc2O1 | 5.7
O=C(Nc1cccc(F)c1)N1CCCCN2[C@H](C1)[C@@H](c1ccc(-c3ccncc3)cc1)[C@@H]2CO | -7.3
O=C(Nc1ccc(F)cc1)N1[C@@H]2CNC[C@H]1C2c1ccc(-c2ccc(F)cc2)cc1 (stereo partly specified) | 39.6
COc1ccc2c3c([nH]c2c1)[C@@H](CO)N(C(=O)c1cccc(F)c1)CC31CCN(C(C)=O)CC1 | 0.7
CN(C)CC(=O)N[C@@H]1CC[C@@H](CCNC(=O)Nc2ccc(C(F)(F)F)cc2)O[C@@H]1CO | -100.3*
COc1ccc(NC(=O)N(C)C[C@@H]2Oc3ccc(NC(=O)CCC(F)(F)F)cc3C(=O)N([C@H](C)CO)C[C@@H]2C)cc1 | -1.6
COc1cccc(S(=O)(=O)N2[C@@H]3CNC[C@H]2C3c2ccc(/C=C/c3ccccc3)cc2)c1 (stereo partly specified) | -46.9
O=C(Nc1ccc(F)cc1)N1[C@@H]2CNC[C@H]1C2c1ccc(/C=C/c2ccccc2)cc1 (stereo partly specified) | -101.1*!
C/C=C/c1ccc(C2[C@H]3CNC[C@@H]2N3C(=O)Nc2ccccc2Cl)cc1 (stereo partly specified) | 7.7
CN(C)CC(=O)N[C@@H]1CC[C@@H](CCNC(=O)Nc2ccc(Cl)cc2)O[C@@H]1CO | 4.9
O=C(C[C@@H]1CC[C@@H]2[C@H](COC[C@@H](O)CN2C(=O)Nc2ccc(Cl)c(Cl)c2)O1)NCc1ccncc1 | -96.3*!
C[C@@H]1CN([C@@H](C)CO)C(=O)c2cccc(NC(=O)c3cnccn3)c2O[C@H]1CN(C)S(=O)(=O)c1ccc(Cl)cc1 | -4.6
CO[C@H]1CN(C)C(=O)c2ccc(NC(=O)Nc3cc(Cl)cc(Cl)c3)cc2OC[C@@H](C)NC[C@H]1C | -53.0
O=C(Nc1ccccc1Cl)N1[C@@H]2CNC[C@H]1C2c1ccc(/C=C/c2ccccc2)cc1 (stereo partly specified) | 13.2
COc1ccc(C#Cc2ccc([C@H]3[C@@H](CO)N4CCCCN(C(=O)Nc5cccc(F)c5)C[C@@H]34)cc2)cc1 | -19.5
COc1ccc2c3c(n(C)c2c1)[C@H](CO)N(Cc1ccccc1)CC31CCN(C(=O)C2CC2)CC1 | 1.0

Screening data (PubChem BioAssay)
